# Results as given in the supplement of paper PMC10037445.
# In all, about 2,900 compounds were measured (“NF-kB SEAP reporter activity, fold change vs agonist alone”: median about 0.99, highest 2% from about 2.6 on). For the sample, the highest values were picked, then their nearest neighbours and some compounds at random.
# What was measured:
# RAW-Dual [1] = test: NF-kB SEAP reporter activity, fold change vs agonist alone; cytotoxicity flag (confluency mask): not cytotoxic; higher = enhanced NF-kB activity
# Method in brief: (§1)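 Cytotoxic wells were those whose IncuCyte confluency was below 70% of agonist controls in both mask sets. The cells were RAW-Dual macrophages at 50,000 cells/well in DMEM on 384-well plates, dosed with 50 nL of library stock by pin tool, stimulated with a PRR agonist 1 h later, and kept at 37 °C, 5% CO2 for 20 hours. IRF and NF-κB reporter activity, as fold change over agonist-alone wells, came from supernatant read by QuantiLuc luminescence and QuantiBlue absorbance, respectively.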
# RAW-Dual [2] = test: NF-kB SEAP reporter activity, fold change vs agonist alone; higher = enhanced NF-kB activity; conditions: cytotoxicity flag (confluency mask): not cytotoxic
# Method in brief: as §1
# [3] = agonist: ODN 1826 (TLR9) 0.5 ug/mL
# [4] = agonist: Pam2CSK4 (TLR2/6) 0.1 ug/mL
# [5] = agonist: Pam3CSK4 (TLR2/1) 0.1 ug/mL
# [6] = library stock concentration (final ~1000-fold dilution): 10 mM, agonist: MPLA (TLR4) […]
# [7] = library stock concentration (final ~1000-fold dilution): 10 mM, agonist: Imiquimod (TLR7) […]
smiles,measurement,setting,value
CSCCNc1nc(SCCC(F)(F)F)nc2c1ncn2C1OC(COP(=O)(O)OP(=O)(O)C(Cl)(Cl)P(=O)(O)O)C(O)C1O (stereo not drawn) (library stock concentration (final ~1000-fold dilution): 10 mM water),NF-kB SEAP reporter activity,RAW-Dual [1]; agonist: LPS (TLR4) 0.1 ug/mL,1.15
same,NF-kB SEAP reporter activity,RAW-Dual [1]; [3],1.26
same,NF-kB SEAP reporter activity,RAW-Dual [1]; [4],1.18
same,NF-kB SEAP reporter activity,RAW-Dual [1]; [5],0.935
CSCCNc1nc(SCCC(F)(F)F)nc2c1ncn2C1OC(COP(=O)(O)OP(=O)(O)C(Cl)(Cl)P(=O)(O)O)C(O)C1O (stereo not drawn),NF-kB SEAP reporter activity,"RAW-Dual [2]; library stock concentration (final ~1000-fold dilution): 10 mM water, agonist: Imiquimod (TLR7) […]",0.972
same,NF-kB SEAP reporter activity,"RAW-Dual [2]; library stock concentration (final ~1000-fold dilution): 10 mM water, agonist: MPLA (TLR4) […]",1.04
CCC1OC(=O)C(C)C(OC2CC(C)(OC)C(O)C(C)O2)C(C)C(OC2OC(C)CC(N(C)C)C2O)C(C)(O)CC(C)C(=O)C(C)C(O)C1(C)O.N#CS (stereo not drawn),NF-kB SEAP reporter activity,RAW-Dual [2]; [6],1.07
CCC1OC(=O)C(C)C(OC2CC(C)(OC)C(O)C(C)O2)C(C)C(OC2OC(C)CC(N(C)C)C2O)C(C)(O)CC(C)C(=O)C(C)C(O)C1(C)O.N#CS (stereo not drawn) (library stock concentration (final ~1000-fold dilution): 10 mM),NF-kB SEAP reporter activity,RAW-Dual [1]; agonist: LPS (TLR4) 0.1 ug/mL,1.06
same,NF-kB SEAP reporter activity,RAW-Dual [1]; [3],0.88
same,NF-kB SEAP reporter activity,RAW-Dual [1]; [4],1.07
same,NF-kB SEAP reporter activity,RAW-Dual [1]; [5],1.08
COc1cc(CCC(O)CC(O)CCc2ccc(O)c(OC)c2)ccc1O (stereo not drawn) (library stock concentration (final ~1000-fold dilution): 10 mM),NF-kB SEAP reporter activity,RAW-Dual [1]; agonist: LPS (TLR4) 0.1 ug/mL,1.41
same,NF-kB SEAP reporter activity,RAW-Dual [1]; [3],1.15
same,NF-kB SEAP reporter activity,RAW-Dual [1]; [4],1.08
same,NF-kB SEAP reporter activity,RAW-Dual [1]; [5],1.06
COc1cc(CCC(O)CC(O)CCc2ccc(O)c(OC)c2)ccc1O (stereo not drawn),NF-kB SEAP reporter activity,RAW-Dual [2]; [7],1.04
same,NF-kB SEAP reporter activity,RAW-Dual [2]; [6],1.05
COC1=CC(c2cc3ccccc3[nH]2)=N/C1=C\c1[nH]c(C)cc1C.CS(=O)(=O)O,NF-kB SEAP reporter activity,RAW-Dual [2]; [7],1.4
same,NF-kB SEAP reporter activity,RAW-Dual [2]; [6],2.78
COC1=CC(c2cc3ccccc3[nH]2)=N/C1=C\c1[nH]c(C)cc1C.CS(=O)(=O)O (library stock concentration (final ~1000-fold dilution): 10 mM),NF-kB SEAP reporter activity,RAW-Dual [1]; agonist: LPS (TLR4) 0.1 ug/mL,8.62
same,NF-kB SEAP reporter activity,RAW-Dual [1]; [3],1.9
same,NF-kB SEAP reporter activity,RAW-Dual [1]; [4],2.55
same,NF-kB SEAP reporter activity,RAW-Dual [1]; [5],3.87
CCOC(=O)COc1ccc(/C=C2\SC(=S)NC2=O)cc1OC,NF-kB SEAP reporter activity,RAW-Dual [2]; [7],0.985
same,NF-kB SEAP reporter activity,RAW-Dual [2]; [6],1.1
CCOC(=O)COc1ccc(/C=C2\SC(=S)NC2=O)cc1OC (library stock concentration (final ~1000-fold dilution): 10 mM),NF-kB SEAP reporter activity,RAW-Dual [1]; agonist: LPS (TLR4) 0.1 ug/mL,1.04
same,NF-kB SEAP reporter activity,RAW-Dual [1]; [3],0.889
same,NF-kB SEAP reporter activity,RAW-Dual [1]; [4],0.889
same,NF-kB SEAP reporter activity,RAW-Dual [1]; [5],1.1
CCOC(=O)C1=CCCCC1S(=O)(=O)Nc1ccc(F)cc1Cl (stereo not drawn) (library stock concentration (final ~1000-fold dilution): .1 mM),NF-kB SEAP reporter activity,RAW-Dual [1]; agonist: LPS (TLR4) 0.1 ug/mL,0.288
same,NF-kB SEAP reporter activity,RAW-Dual [1]; [3],1.09
same,NF-kB SEAP reporter activity,RAW-Dual [1]; [4],1.36
same,NF-kB SEAP reporter activity,RAW-Dual [1]; [5],1.39
CCOC(=O)C1=CCCCC1S(=O)(=O)Nc1ccc(F)cc1Cl (stereo not drawn),NF-kB SEAP reporter activity,"RAW-Dual [2]; library stock concentration (final ~1000-fold dilution): .1 mM, agonist: Imiquimod (TLR7) […]",1.2
same,NF-kB SEAP reporter activity,"RAW-Dual [2]; library stock concentration (final ~1000-fold dilution): .1 mM, agonist: MPLA (TLR4) […]",0.252
CS(=O)(=O)O.CS(=O)(=O)O.N=C(N)Nc1ccc(C(=O)Oc2ccc3cc(C(=N)N)ccc3c2)cc1,NF-kB SEAP reporter activity,RAW-Dual [2]; [7],1.01
same,NF-kB SEAP reporter activity,RAW-Dual [2]; [6],1.02
N=C(N)c1ccc(OCCCCCOc2ccc(C(=N)N)cc2)cc1.O=S(=O)(O)CCO.O=S(=O)(O)CCO,NF-kB SEAP reporter activity,RAW-Dual [2]; [7],1.39
same,NF-kB SEAP reporter activity,RAW-Dual [2]; [6],1.89
CS(=O)(=O)O.CS(=O)(=O)O.N=C(N)Nc1ccc(C(=O)Oc2ccc3cc(C(=N)N)ccc3c2)cc1 (library stock concentration (final ~1000-fold dilution): 10 mM),NF-kB SEAP reporter activity,RAW-Dual [1]; agonist: LPS (TLR4) 0.1 ug/mL,1.08
same,NF-kB SEAP reporter activity,RAW-Dual [1]; [3],1.05
same,NF-kB SEAP reporter activity,RAW-Dual [1]; [4],1.02
same,NF-kB SEAP reporter activity,RAW-Dual [1]; [5],0.924
N=C(N)c1ccc(OCCCCCOc2ccc(C(=N)N)cc2)cc1.O=S(=O)(O)CCO.O=S(=O)(O)CCO (library stock concentration (final ~1000-fold dilution): 10 mM),NF-kB SEAP reporter activity,RAW-Dual [1]; agonist: LPS (TLR4) 0.1 ug/mL,3.88
same,NF-kB SEAP reporter activity,RAW-Dual [1]; [3],1.22
same,NF-kB SEAP reporter activity,RAW-Dual [1]; [4],0.758
same,NF-kB SEAP reporter activity,RAW-Dual [1]; [5],1.06
NC(=O)c1ccc(OCCCN2CC3CCCC3C2)cc1 (stereo not drawn),NF-kB SEAP reporter activity,RAW-Dual [2]; [7],0.844
same,NF-kB SEAP reporter activity,RAW-Dual [2]; [6],1.05
NC(=O)c1ccc(OCCCN2CC3CCCC3C2)cc1 (stereo not drawn) (library stock concentration (final ~1000-fold dilution): 10 mM),NF-kB SEAP reporter activity,RAW-Dual [1]; agonist: LPS (TLR4) 0.1 ug/mL,0.976
same,NF-kB SEAP reporter activity,RAW-Dual [1]; [3],0.696
same,NF-kB SEAP reporter activity,RAW-Dual [1]; [4],0.926
same,NF-kB SEAP reporter activity,RAW-Dual [1]; [5],1.14
COCCc1ccc(OCC(O)CNC(C)C)cc1.COCCc1ccc(OCC(O)CNC(C)C)cc1.O=C(O)CCC(=O)O (stereo not drawn),NF-kB SEAP reporter activity,RAW-Dual [2]; [6],1.03
COCCc1ccc(OCC(O)CNC(C)C)cc1.COCCc1ccc(OCC(O)CNC(C)C)cc1.O=C(O)CCC(=O)O (stereo not drawn) (library stock concentration (final ~1000-fold dilution): 10 mM),NF-kB SEAP reporter activity,RAW-Dual [1]; agonist: LPS (TLR4) 0.1 ug/mL,1.32
same,NF-kB SEAP reporter activity,RAW-Dual [1]; [3],0.801
same,NF-kB SEAP reporter activity,RAW-Dual [1]; [4],0.839
same,NF-kB SEAP reporter activity,RAW-Dual [1]; [5],0.868
NC1(C(=O)NC(CCO)c2ccc(Cl)cc2)CCN(c2ncnc3[nH]ccc23)CC1 (stereo not drawn),NF-kB SEAP reporter activity,RAW-Dual [2]; [7],0.829
same,NF-kB SEAP reporter activity,RAW-Dual [2]; [6],0.793
NC1(C(=O)NC(CCO)c2ccc(Cl)cc2)CCN(c2ncnc3[nH]ccc23)CC1 (stereo not drawn) (library stock concentration (final ~1000-fold dilution): 10 mM),NF-kB SEAP reporter activity,RAW-Dual [1]; agonist: LPS (TLR4) 0.1 ug/mL,0.9
same,NF-kB SEAP reporter activity,RAW-Dual [1]; [3],1.06
same,NF-kB SEAP reporter activity,RAW-Dual [1]; [4],0.974
same,NF-kB SEAP reporter activity,RAW-Dual [1]; [5],0.723
O=C1N=C(O)CN1N=Cc1ccc(-c2ccc([N+](=O)[O-])cc2)o1 (library stock concentration (final ~1000-fold dilution): 10 mM),NF-kB SEAP reporter activity,RAW-Dual [1]; agonist: LPS (TLR4) 0.1 ug/mL,1.06
same,NF-kB SEAP reporter activity,RAW-Dual [1]; [3],0.843
same,NF-kB SEAP reporter activity,RAW-Dual [1]; [4],0.877
same,NF-kB SEAP reporter activity,RAW-Dual [1]; [5],0.756
O=C1N=C(O)CN1N=Cc1ccc(-c2ccc([N+](=O)[O-])cc2)o1,NF-kB SEAP reporter activity,RAW-Dual [2]; [6],1.03
COC(=O)Nc1ccc(-c2nc(N3CCOCC3)c3cnn(C4CCN(C(=O)OC)CC4)c3n2)cc1 (library stock concentration (final ~1000-fold dilution): 10 mM),NF-kB SEAP reporter activity,RAW-Dual [1]; agonist: LPS (TLR4) 0.1 ug/mL,0.888
same,NF-kB SEAP reporter activity,RAW-Dual [1]; [3],0.912
same,NF-kB SEAP reporter activity,RAW-Dual [1]; [4],0.867
same,NF-kB SEAP reporter activity,RAW-Dual [1]; [5],0.873
CN1CCN(Cc2ccc(-c3cnc4[nH]cc(-c5ccc6[nH]ccc6c5)c4c3)cc2)CC1,NF-kB SEAP reporter activity,RAW-Dual [2]; [7],0.132
same,NF-kB SEAP reporter activity,RAW-Dual [2]; [6],0.242
CN1CCN(Cc2ccc(-c3cnc4[nH]cc(-c5ccc6[nH]ccc6c5)c4c3)cc2)CC1 (library stock concentration (final ~1000-fold dilution): 10 mM),NF-kB SEAP reporter activity,RAW-Dual [1]; agonist: LPS (TLR4) 0.1 ug/mL,0.216
same,NF-kB SEAP reporter activity,RAW-Dual [1]; [3],0.181
same,NF-kB SEAP reporter activity,RAW-Dual [1]; [4],0.0629
same,NF-kB SEAP reporter activity,RAW-Dual [1]; [5],0.138
c1cncc(CN2CCC(n3ncc4c(N5CCOCC5)nc(-c5ccc6[nH]ccc6c5)nc43)CC2)c1,NF-kB SEAP reporter activity,RAW-Dual [2]; [7],0.96
same,NF-kB SEAP reporter activity,RAW-Dual [2]; [6],0.899
c1cncc(CN2CCC(n3ncc4c(N5CCOCC5)nc(-c5ccc6[nH]ccc6c5)nc43)CC2)c1 (library stock concentration (final ~1000-fold dilution): 10 mM),NF-kB SEAP reporter activity,RAW-Dual [1]; agonist: LPS (TLR4) 0.1 ug/mL,2.91
same,NF-kB SEAP reporter activity,RAW-Dual [1]; [3],0.951
same,NF-kB SEAP reporter activity,RAW-Dual [1]; [4],1.44
same,NF-kB SEAP reporter activity,RAW-Dual [1]; [5],0.777
COC(=O)Nc1ccc(-c2nc(N3CCOCC3)c3cnn(C4CCN(C(=O)OC)CC4)c3n2)cc1,NF-kB SEAP reporter activity,RAW-Dual [2]; [7],0.976
same,NF-kB SEAP reporter activity,RAW-Dual [2]; [6],0.895
Cc1cnc(NC(=O)Nc2cc(Br)c(C)cc2OCC2CNCCO2)cn1 (stereo not drawn),NF-kB SEAP reporter activity,RAW-Dual [2]; [7],0.872
same,NF-kB SEAP reporter activity,RAW-Dual [2]; [6],0.946
Cc1cnc(NC(=O)Nc2cc(Br)c(C)cc2OCC2CNCCO2)cn1 (stereo not drawn) (library stock concentration (final ~1000-fold dilution): 10 mM),NF-kB SEAP reporter activity,RAW-Dual [1]; agonist: LPS (TLR4) 0.1 ug/mL,0.68
same,NF-kB SEAP reporter activity,RAW-Dual [1]; [3],0.903
same,NF-kB SEAP reporter activity,RAW-Dual [1]; [4],0.51
same,NF-kB SEAP reporter activity,RAW-Dual [1]; [5],0.818
